Cruzain Triton: qHTS Assay for Promiscuous and Specific Inhibitors of Cruzain (with detergent). hit rate 0.43% among 200,000. AID 1478, 2009. Potency, µM, most hits filed as inhibitors. Cruzipain (Trypanosoma cruzi), P25779. purified cruzain, Z-FR-AMC fluorescence, 0.01% Triton; note: nearly all actives have a fitted effect of over 40% in size
Target sequence (P25779 123-467 limits assumed): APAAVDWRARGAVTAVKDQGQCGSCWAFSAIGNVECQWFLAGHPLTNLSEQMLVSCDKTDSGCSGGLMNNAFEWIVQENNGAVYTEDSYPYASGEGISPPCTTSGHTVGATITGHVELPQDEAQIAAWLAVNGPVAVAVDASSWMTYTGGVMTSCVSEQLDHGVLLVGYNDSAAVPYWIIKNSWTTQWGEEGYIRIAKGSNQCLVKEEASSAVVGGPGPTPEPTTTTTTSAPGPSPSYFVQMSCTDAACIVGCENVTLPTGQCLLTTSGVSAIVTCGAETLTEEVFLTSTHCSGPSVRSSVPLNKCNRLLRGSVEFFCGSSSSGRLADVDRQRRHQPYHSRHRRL
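Read-out: AMC fluorescence (360 nm excitation, 450 nm emission), four reads over 2 min, first-to-third difference used. Conditions: cruzain 1.5 nM, Z-FR-AMC 2 uM, pH 5.5 acetate, 5 mM DTT, 0.01% Triton X-100.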
Cruzain noTriton: qHTS Assay for Promiscuous and Specific Inhibitors of Cruzain (without detergent); Potency, µM, usual class: inhibitors; purified cruzain, Z-FR-AMC fluorescence, no detergent; Cruzipain (Trypanosoma cruzi), P25779; hit rate 2.3% among 200,000; note: nearly all actives have a fitted effect of over 40% in size
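Detergent-free condition (0.00005% Triton X-100) in acetate buffer pH 5.5 with DTT. 1.5 nM enzyme and compound were pre-mixed 15 min, then 2 uM Z-FR-AMC substrate added; reaction progress from fluorescence change between first and third reads (60 s).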
Large screens that a line does not name were inactive; ! = not active in a repeat. In the library only some 2.6% were active in any assay of this set; here they are far more common. Calls come from the whole dose curve; as a rule, active = well fitted curve in the direction sought with a large enough effect; inconclusive = small, poorly fitted or top-dose-only effect, or another doubt; inactive = no such curve, though single readings can be large; an effect the other way counts as inactive or inconclusive.

Cc1ccc(-c2nc3ccccc3[nH]2)cc1NC(=O)COc1ccc(Cl)cc1Cl	none
Cc1ccc(C(=O)c2cn(Cc3ccc(Cl)cc3)c3nc(C)ccc3c2=O)cc1	none
Cc1oc(C)c2c(=O)cc(-c3ccc4c(c3)OCO4)cc(OC(=O)c3ccccc3Cl)c12	none
Cc1ccc(C(=O)NCCSc2c(C)[nH]c3ccccc23)cc1[N+](=O)[O-]	none
O=C1N/C(=N\N=C\c2cccnc2)SC1Cc1ccc(SC(F)F)cc1 (stereo unspecified)	none
Cc1c(C)n(Cc2ccccc2)c2ccc(C(=O)NCc3ccccc3F)cc12	Cruzain noTriton inconclusive
CSc1ccc(CCNC(=O)c2ccc3c(c2)c(C)c(C)n3Cc2ccc(F)cc2)cc1	Cruzain noTriton 16µM
Cc1ccccc1C(=O)Nc1ccc(-c2nc3ccc(C(=O)c4ccccc4)cc3[nH]2)cc1	Cruzain noTriton 12.6µM
CCOc1c(CNCCN2CCOCC2)cccc1OC	none
O=C(CCNS(=O)(=O)c1ccc2c(c1)CCN2C(=O)C1CC1)Nc1ccc(Cl)cc1	none
Cc1ccsc1-c1nc(C(N)=O)c2[nH]c(=O)n(-c3ccc(Cl)cc3)c2n1	Cruzain noTriton 10µM
COc1ccc(-c2nc(-c3ccccc3)c(NC(C)(C)C)o2)cc1	none
CC(=O)N1c2ccc(S(=O)(=O)N3CCCCCC3)cc2CC1C(=O)NC(C)C (stereo unspecified)	none
CC1(C)Cc2c(C#N)c(SCC(=O)c3ccccc3)nc(N3CCOCC3)c2CS1	Cruzain noTriton 25.1µM
Nc1c(C(=O)c2ccccc2)sc2snc(SCC(=O)c3ccccc3)c12	Cruzain noTriton 13µM
CCCCCCCCCCCCCCC1CO1 (stereo unspecified)	none
O=C(NCc1ccc(Cl)cc1)C1CCN(S(=O)(=O)c2cc([N+](=O)[O-])ccc2Cl)CC1	none
COc1ccc(NC(=O)CSC2=Nc3ccccc3C3=NC(Cc4ccccc4)C(=O)N23)cc1Cl (stereo unspecified)	Cruzain noTriton 15.8µM
O=C(CSc1ccc(Cl)cc1)Nc1ccc(N2CCN(C(=O)c3ccco3)CC2)cc1	none
Cc1nc([N+](=O)[O-])c(Sc2nc3ccccc3n2C)n1Cc1ccccc1	none
CCC1=C2CC[C@H]3C(=O)N(CC)C(=O)[C@H]3[C@H]2[C@@]2(Cc3ccccc3)C(=O)N(CC3CC3)C(=O)N2C1=O	none
Cc1cccn2c(=O)cc(COc3cccc(NC(=O)COc4ccccc4)c3)nc12	none
Cc1ccc(-c2nc3c(cnn3-c3ccccc3)c(=O)n2-c2ccc(Cl)cc2)cc1	none
CCOc1ccc2nc(NC(=O)Nc3ccccc3)sc2c1	Cruzain noTriton inconclusive
Cc1ccc(-n2nnnc2SCc2nc3sc(C)c(C)c3c(=O)[nH]2)cc1	Cruzain noTriton inconclusive
COc1ccc(/C=C/c2nnc(NC(=O)COc3cccc(C)c3)s2)cc1	Cruzain noTriton 13µM
COc1cc(SC#N)ccc1N=Cc1c(C)[nH]n(-c2ccc(C)cc2C)c1=O	none
COc1ccc(/C=C/c2nnc(NC(=O)CSc3ccc(Cl)cc3)s2)cc1	Cruzain noTriton 10µM
CC(C)(C)C1CCc2onc(C(=O)Nc3cccc(O)c3)c2C1 (stereo unspecified)	none
CCc1nnc(NC(=O)c2ccc(-c3cc(C(F)(F)F)ccc3Cl)o2)s1	none
C=Cc1ccc(CN2C(=O)c3ccccc3Sc3ccc(C(=O)OCc4ccco4)cc32)cc1	Cruzain noTriton 12.6µM
Cc1ccc(NC(=O)Cn2cc(C(=O)C3CCCCC3)c3ccccc32)c(C)c1	none
Cc1cccn2c(=O)c3cc(C(=O)NCC4CCCO4)c(=N)n(CCN4CCOCC4)c3nc12 (stereo unspecified)	none
O=C(COC(=O)c1ccc(-c2ccc([N+](=O)[O-])cc2)o1)NC(=O)NC12CC3CC(CC(C3)C1)C2	Cruzain noTriton 25µM
Cc1ccc(Nc2sc(C(=O)c3ccccc3)c(N)c2C(=O)Nc2ccc(Cl)cc2)cc1	Cruzain noTriton inconclusive
CN(C)c1ccc(C(=C2C=CC(=[N+](C)C)C=C2)c2ccc(N(C)C)cc2)cc1	Cruzain noTriton 20µM!
CC1=NN(c2ccccc2)C(=O)C1(C)[N+](=O)[O-] (stereo unspecified)	none
Cc1cccc2sc(NC(=O)C3CCN(S(=O)(=O)c4cc([N+](=O)[O-])ccc4Cl)CC3)nc12	Cruzain noTriton 20µM
O=S(=O)(Nc1ccc(-c2nc3cccnc3s2)cc1)c1cccs1	Cruzain noTriton 12.6µM
CC1(C)[C@@H]2CC[C@]1(C)CN(CCC[N+](C)(C)C)C2	none
CCOC(=O)c1c(NC(=O)CS(=O)(=O)c2ccc(C)cc2)sc2c1CCCCC2	Cruzain noTriton 4µM
CC1=NNC(=S)NCCCN2CCN(CCCNC(=S)NN=C(C)C=NNC(=S)NCCCN3CCN(CCCNC(=S)NN=C1)CC3)CC2	none
O=C(COC(=O)c1ccc(Cl)c(S(=O)(=O)N2CCc3ccccc3C2)c1)Nc1ncc(Cl)cc1Cl	Cruzain noTriton 20µM
Cc1ccc(CNc2oc(-c3ccco3)nc2S(=O)(=O)c2ccccc2)cc1	Cruzain Triton inconclusive, Cruzain noTriton 32µM
O=c1c(-c2cc(F)cc(F)c2)nc2cnc(N3CCNCC3)nc2n1Cc1ccc(F)cc1	none
Cc1cc(C)c2nc(NNC(=O)c3ccc(S(=O)(=O)N4CCc5ccccc5C4)cc3)sc2c1	Cruzain noTriton 6.31µM
CCNc1ccc(-c2nc(-c3ccco3)no2)cc1[N+](=O)[O-]	none
CC1=C(C(=O)Nc2ccccc2)C(C(C)C)n2nc(SCc3ccccc3C)nc2N1 (stereo unspecified)	Cruzain noTriton inconclusive
C#CCn1c(=NC(=O)c2ccc(Cl)s2)sc2cccc(OC)c21	Cruzain noTriton inconclusive
COc1ccc(S(=O)(=O)N2Cc3ccccc3CC2C(=O)Nc2ccc3c(c2)OCO3)cc1 (stereo unspecified)	Cruzain noTriton 25µM
C=C1C[C@]23CC[C@H]4C(CO)(CO)C[C@@H](O)C[C@@]4(C)[C@@H]2CC[C@H]1C3	Cruzain noTriton inconclusive
CC(C)CC(C(=O)Nc1oc(-c2ccco2)c(-c2ccco2)c1C#N)N1C(=O)c2ccccc2C1=O (stereo unspecified)	Cruzain noTriton 32µM
Cn1cc(S(=O)(=O)N2CCCCCC2)cc1C(=O)Nc1ccccc1F	none
Cc1ccc(SCc2ccc(C(=O)Nc3cccc([N+](=O)[O-])c3)cc2)cc1	Cruzain noTriton 20µM
FC(F)(F)c1ccccc1-c1cc(NCCN2CCOCC2)ncn1	none
CCn1c(COc2cccc(OC)c2)nnc1SCC(=O)Nc1cccc(OC)c1	none
COC(=O)c1ccc(C(NC(=O)c2ccccc2)[C@]2(C)C[C@H]2C2CCCCC2)cc1 (stereo partly specified)	none
Cc1cccc(C)c1Nc1sc(C(=O)c2ccccc2)c(N)c1C(=O)Nc1ccc(F)cc1	Cruzain noTriton inconclusive
C=CCSc1nc2sc(-c3ccccc3)cc2c(=O)n1N	Cruzain noTriton 32µM
Cc1ccc(SCC(=O)Nc2cccc(-c3nc4cc(Cl)ccc4o3)c2C)cc1	none
O=C(c1csnn1)N1CCC2(CCCN(Cc3ccccc3)C2)CC1	none
O=S(=O)(Nc1cc(Sc2cccc3cccnc23)c(O)c2ccccc12)c1ccccc1	Cruzain noTriton 3.2µM
O=C(NC(=S)NNS(=O)(=O)c1ccccc1)c1ccc([N+](=O)[O-])cc1	Cruzain Triton inconclusive, Cruzain noTriton 10µM
COc1ccc(C2C(C(=O)Nc3ccccc3OC)=C(C)Nc3c(C(=O)Nc4ccccc4)cnn32)c(OC)c1 (stereo unspecified)	none
C/C(=N/NS(=O)(=O)c1ccc(C)cc1)P(=O)(O)O	none
COC(=O)c1cnn(-c2ccc(C(=O)Nc3cc(OC)c(OC)c(OC)c3)cc2)c1N	none
CCCC(C)C(=O)Nc1nc(C)c(-c2csc(Nc3cc(Cl)ccc3C)n2)s1 (stereo unspecified)	Cruzain noTriton 12.6µM
CCOc1ccc2nc(NC(=O)CSc3nc4ccccc4c(=O)n3Cc3ccco3)sc2c1	Cruzain noTriton 7.94µM
O=C(Nc1ccc2c(c1)N(C1CCCC1)C(=O)c1ccccc1S2)c1ccc(F)cc1	Cruzain noTriton inconclusive
CC(=O)c1sc(N/N=C\c2ccc(Br)cc2)nc1C	Cruzain noTriton inconclusive
O=C(NC1CCN(C(=O)N2c3ccccc3Sc3ccccc32)CC1)c1ccccc1F	Cruzain noTriton 20µM
c1ccc2c[n+](Cc3ccnc4ccccc34)ccc2c1	none

From PubChem BioAssay
